Here are results for 33 targets from the supplement of paper PMC10849652.

About 8,800 targets were measured; listed, in parts, are those with a hit and a random draw of the rest. About 0.5% of all pairs of compound and target were hits. A number with no mark means an inactive call.

Chain of UniProt P35241 (P35241 whole entry, looked up): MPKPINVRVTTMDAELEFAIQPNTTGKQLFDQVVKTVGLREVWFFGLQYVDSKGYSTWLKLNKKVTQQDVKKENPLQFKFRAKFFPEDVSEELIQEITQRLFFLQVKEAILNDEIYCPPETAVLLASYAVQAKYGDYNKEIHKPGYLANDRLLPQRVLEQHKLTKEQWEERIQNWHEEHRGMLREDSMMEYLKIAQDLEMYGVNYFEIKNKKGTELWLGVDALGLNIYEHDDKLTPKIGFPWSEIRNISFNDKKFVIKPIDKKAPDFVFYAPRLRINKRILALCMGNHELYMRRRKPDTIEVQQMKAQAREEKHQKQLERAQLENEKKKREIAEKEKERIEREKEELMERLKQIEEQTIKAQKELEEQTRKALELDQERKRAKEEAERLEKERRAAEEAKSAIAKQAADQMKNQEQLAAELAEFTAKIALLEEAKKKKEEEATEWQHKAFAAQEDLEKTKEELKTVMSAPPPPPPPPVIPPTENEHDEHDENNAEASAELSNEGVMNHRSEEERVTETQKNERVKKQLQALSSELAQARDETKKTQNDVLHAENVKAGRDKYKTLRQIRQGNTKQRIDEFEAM
Chain of UniProt Q9P0P0 (Q9P0P0 whole entry, looked up): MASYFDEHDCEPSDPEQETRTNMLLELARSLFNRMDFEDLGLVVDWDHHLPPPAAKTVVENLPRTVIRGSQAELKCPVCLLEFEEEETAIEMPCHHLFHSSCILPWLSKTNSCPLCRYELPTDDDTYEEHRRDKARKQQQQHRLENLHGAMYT
Chain of UniProt P38159 (P38159 whole entry, looked up): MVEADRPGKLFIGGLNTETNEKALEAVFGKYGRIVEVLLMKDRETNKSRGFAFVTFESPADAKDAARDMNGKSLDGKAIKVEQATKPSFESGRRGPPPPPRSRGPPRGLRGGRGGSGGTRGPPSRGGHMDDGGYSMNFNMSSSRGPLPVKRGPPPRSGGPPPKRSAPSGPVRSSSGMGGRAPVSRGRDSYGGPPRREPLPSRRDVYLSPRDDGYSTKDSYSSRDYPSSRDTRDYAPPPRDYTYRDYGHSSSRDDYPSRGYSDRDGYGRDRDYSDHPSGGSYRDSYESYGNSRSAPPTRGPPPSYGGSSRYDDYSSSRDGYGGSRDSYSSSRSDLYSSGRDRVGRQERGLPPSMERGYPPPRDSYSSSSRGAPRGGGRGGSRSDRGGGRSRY
Chain of UniProt O14730 (O14730 whole entry, looked up): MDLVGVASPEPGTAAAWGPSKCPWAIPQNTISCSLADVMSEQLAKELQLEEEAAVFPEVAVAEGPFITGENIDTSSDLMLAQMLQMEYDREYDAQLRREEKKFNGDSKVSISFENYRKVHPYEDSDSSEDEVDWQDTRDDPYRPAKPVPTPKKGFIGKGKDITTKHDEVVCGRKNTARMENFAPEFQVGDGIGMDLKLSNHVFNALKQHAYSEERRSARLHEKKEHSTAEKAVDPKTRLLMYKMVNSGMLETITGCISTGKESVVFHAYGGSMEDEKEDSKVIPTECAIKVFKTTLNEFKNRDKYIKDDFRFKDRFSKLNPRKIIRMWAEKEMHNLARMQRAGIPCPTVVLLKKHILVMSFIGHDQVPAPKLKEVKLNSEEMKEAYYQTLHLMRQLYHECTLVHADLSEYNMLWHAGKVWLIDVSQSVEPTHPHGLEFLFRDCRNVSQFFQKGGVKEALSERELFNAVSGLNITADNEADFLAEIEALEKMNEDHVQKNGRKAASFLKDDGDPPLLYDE
Chain of UniProt O94855 (O94855 whole entry, looked up): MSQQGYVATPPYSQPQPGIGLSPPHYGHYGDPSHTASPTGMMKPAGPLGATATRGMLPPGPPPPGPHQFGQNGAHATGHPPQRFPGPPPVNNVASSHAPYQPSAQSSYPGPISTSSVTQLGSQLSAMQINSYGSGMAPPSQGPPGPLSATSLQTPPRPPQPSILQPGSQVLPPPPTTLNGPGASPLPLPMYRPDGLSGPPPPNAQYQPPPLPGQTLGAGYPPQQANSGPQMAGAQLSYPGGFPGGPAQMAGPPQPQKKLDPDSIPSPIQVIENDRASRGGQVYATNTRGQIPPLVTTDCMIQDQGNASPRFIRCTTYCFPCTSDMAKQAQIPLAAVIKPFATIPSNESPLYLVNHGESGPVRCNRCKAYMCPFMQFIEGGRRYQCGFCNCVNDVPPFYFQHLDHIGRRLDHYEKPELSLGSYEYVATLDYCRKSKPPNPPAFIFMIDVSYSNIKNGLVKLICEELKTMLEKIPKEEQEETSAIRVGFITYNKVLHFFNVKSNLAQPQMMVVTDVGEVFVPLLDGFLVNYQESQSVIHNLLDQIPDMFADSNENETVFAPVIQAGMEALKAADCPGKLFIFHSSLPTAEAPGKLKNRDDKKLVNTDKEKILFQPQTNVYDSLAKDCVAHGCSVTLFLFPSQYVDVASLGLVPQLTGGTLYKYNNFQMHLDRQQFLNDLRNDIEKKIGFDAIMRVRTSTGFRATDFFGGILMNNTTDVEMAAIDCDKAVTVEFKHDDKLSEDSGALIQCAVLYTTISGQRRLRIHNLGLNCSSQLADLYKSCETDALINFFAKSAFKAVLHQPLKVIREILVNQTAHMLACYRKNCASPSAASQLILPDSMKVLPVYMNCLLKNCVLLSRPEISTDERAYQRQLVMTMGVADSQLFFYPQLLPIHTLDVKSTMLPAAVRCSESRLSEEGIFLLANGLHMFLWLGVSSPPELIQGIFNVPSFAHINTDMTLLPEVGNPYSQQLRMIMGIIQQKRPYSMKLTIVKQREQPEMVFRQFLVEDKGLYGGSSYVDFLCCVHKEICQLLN
Chain of UniProt Q96EE3 (Q96EE3 whole entry, looked up): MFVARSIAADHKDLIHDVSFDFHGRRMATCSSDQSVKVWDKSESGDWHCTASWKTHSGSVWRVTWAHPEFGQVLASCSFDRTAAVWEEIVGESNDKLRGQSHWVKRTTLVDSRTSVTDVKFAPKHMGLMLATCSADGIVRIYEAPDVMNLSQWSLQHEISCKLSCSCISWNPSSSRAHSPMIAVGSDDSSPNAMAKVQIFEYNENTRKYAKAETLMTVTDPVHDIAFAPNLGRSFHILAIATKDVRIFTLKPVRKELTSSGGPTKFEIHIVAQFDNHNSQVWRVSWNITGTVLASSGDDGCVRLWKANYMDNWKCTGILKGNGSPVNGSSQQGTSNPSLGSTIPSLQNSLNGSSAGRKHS
Chain of UniProt Q9H0R6 (Q9H0R6 whole entry, looked up): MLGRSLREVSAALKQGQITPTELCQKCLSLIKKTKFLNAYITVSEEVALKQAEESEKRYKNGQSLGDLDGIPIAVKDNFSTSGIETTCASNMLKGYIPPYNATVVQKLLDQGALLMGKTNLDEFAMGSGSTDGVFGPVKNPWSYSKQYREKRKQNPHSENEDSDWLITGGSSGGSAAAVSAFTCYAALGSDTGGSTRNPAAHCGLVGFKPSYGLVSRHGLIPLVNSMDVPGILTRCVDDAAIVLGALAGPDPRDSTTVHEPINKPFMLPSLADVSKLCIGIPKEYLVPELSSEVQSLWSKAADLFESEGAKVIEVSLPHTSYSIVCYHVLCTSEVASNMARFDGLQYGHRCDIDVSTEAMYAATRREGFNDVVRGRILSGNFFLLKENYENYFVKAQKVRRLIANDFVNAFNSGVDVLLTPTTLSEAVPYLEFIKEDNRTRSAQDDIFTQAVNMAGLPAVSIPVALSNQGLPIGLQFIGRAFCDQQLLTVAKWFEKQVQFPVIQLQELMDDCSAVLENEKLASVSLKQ
Chain of UniProt Q9UL25 (Q9UL25 whole entry, looked up): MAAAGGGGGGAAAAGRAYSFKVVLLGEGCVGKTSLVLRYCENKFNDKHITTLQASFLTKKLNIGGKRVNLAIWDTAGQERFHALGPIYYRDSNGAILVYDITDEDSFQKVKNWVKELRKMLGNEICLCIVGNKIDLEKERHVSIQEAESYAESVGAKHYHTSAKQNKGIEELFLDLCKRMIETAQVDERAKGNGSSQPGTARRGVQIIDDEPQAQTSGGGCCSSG
Chain of UniProt Q8WWV3 (Q8WWV3 whole entry, looked up): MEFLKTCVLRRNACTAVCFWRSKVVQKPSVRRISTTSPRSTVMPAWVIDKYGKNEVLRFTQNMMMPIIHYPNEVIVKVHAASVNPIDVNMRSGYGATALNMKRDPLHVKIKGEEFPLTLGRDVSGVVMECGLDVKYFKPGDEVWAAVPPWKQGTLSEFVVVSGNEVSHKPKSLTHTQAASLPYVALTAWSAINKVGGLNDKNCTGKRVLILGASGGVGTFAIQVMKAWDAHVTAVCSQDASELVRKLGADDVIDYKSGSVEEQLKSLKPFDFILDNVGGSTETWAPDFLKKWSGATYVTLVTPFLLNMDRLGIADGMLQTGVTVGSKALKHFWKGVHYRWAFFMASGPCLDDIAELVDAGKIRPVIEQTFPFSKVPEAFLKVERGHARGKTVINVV
Chain of UniProt P04049 (P04049 whole entry, looked up): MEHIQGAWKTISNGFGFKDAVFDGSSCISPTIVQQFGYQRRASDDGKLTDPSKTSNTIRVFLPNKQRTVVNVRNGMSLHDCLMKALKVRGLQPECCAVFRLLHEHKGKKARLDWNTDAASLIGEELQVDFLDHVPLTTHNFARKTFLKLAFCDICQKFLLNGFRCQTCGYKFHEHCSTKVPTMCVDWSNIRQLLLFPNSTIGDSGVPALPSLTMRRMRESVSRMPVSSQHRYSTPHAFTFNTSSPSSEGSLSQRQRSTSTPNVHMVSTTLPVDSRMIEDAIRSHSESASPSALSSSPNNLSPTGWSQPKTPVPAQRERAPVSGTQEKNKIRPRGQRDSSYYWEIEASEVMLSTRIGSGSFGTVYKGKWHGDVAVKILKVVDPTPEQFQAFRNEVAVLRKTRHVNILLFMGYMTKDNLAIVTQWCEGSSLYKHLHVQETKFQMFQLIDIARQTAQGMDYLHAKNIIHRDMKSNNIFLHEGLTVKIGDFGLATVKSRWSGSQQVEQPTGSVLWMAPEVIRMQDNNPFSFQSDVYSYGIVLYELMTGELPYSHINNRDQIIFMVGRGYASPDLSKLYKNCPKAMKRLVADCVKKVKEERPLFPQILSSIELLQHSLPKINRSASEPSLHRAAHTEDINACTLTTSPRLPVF

Compound in the assay: CC1=CC=C(C=C1)SC2=C3C=C(SC3=CN=C2)C(=O)N
Description: log2 fold change, soluble protein after heating vs DMSO (PISA); higher = thermal stabilisation; K562 lysate, 10 uM; active = over 0.2 and 3.5 SD of the protein, either way, in both replicates (recomputed). Put shortly:
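To prepare the extract, K562 pellets were dounce-homogenised in PBS pH 7.4 with 1 mM MgCl2, giving crude material at 1 mg/mL protein. This was treated with 10 μM compound for 30 min, then heated in aliquots for 3 min over 48°C-58°C before pooling and addition of NP-40 to 0.5% at 4°C. Centrifugation at 21,000xg for 90 min left soluble protein in the supernatant, which TMTpro 16plex LC-MS/MS quantified with equalised channel sums. Results are log-two fold changes in thermal stability compared with solvent controls, from duplicates.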
Take SCML2 (UniProt Q9UQR0): the log2 fold change was 0.109.

Turning to SESN2 (UniProt P58004), the log2 fold change is 0.205.

As for RAF1 isoform 2 (UniProt P04049), the log2 fold change is 0.027.

RFC3 (UniProt P40938): the log2 fold change was -0.008.

In the case of RPS4X (UniProt P62701), the log2 fold change is 0.034.

Consider SEC24D isoform 2 (UniProt O94855), for which the log2 fold change was 0.023.

SCCPDH (UniProt Q8NBX0): the log2 fold change is 0.187.

Consider SEH1L isoform 1 (UniProt Q96EE3), for which the log2 fold change is -0.014.

For the target RTN4IP1 (UniProt Q8WWV3), the log2 fold change is -0.033.

RPAP1 (UniProt Q9BWH6): the log2 fold change is -0.033.

As for RIOK1 (UniProt Q9BRS2), the log2 fold change is 0.249.

Consider REXO4 (UniProt Q9GZR2), for which the log2 fold change was 0.008.

Turning to RNF181 (UniProt Q9P0P0), the log2 fold change is 0.013.

For the target RBMX (UniProt P38159), the log2 fold change is -0.006.

Consider RIOK3 (UniProt O14730), for which the log2 fold change was -0.093.

Take RNASEH2B (UniProt Q5TBB1): the log2 fold change is 0.009.

With SCD (UniProt O00767), the log2 fold change is -0.128.

Regarding RBM42 (UniProt Q9BTD8), the log2 fold change was 0.069.

As for RPL37A (UniProt P61513), the log2 fold change is 0.051.

For RPN2 (UniProt P04844), the log2 fold change is -0.017.

Regarding RRAGA (UniProt Q7L523), the log2 fold change is -0.113.

Consider RIC1 (UniProt Q4ADV7), for which the log2 fold change is -0.006.

Regarding RNASEL (UniProt Q05823), the log2 fold change was 0.027.

Consider RECQL5 (UniProt O94762), for which the log2 fold change is -0.001.

Regarding QRSL1 (UniProt Q9H0R6), the log2 fold change is 0.076.

In the case of SBF1 isoform 4 (UniProt O95248), the log2 fold change was 0.079.

In the case of RAP1B (UniProt P61224), the log2 fold change is -0.008.

Consider RPS26P11 (UniProt Q5JNZ5), for which the log2 fold change is 0.016.

Turning to RPL8 (UniProt P62917), the log2 fold change was 0.011.

As to RIPK1 (UniProt Q13546), the log2 fold change was 0.003.

Regarding RDX (UniProt P35241), the log2 fold change was -0.004.

Turning to RAB21 (UniProt Q9UL25), the log2 fold change was 0.015.

RBBP7 isoform 2 (UniProt Q16576): the log2 fold change was 0.034.
